From the supplement of paper PMC6555819

Key:
Experiment in all cases: PBM binding z-score (relative to random genomic background probes); higher = stronger binding; sequences stand for … in GC…GCGATTGACAGCGTAGAATGAAGG
[1] = system: PPARg:RXRa DBDmut IVT, anti-RXR (DBD mutation: RXRa K156A/R161A, NR concentration 270 nM, RXRa partner concentration 90 nM)
How it was run: (§1)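 Scanned fluorescence from custom Agilent 4×180K protein-binding microarrays was regression-normalized. Binding z-scores use random background probes as reference. Ligand-free nuclear receptor dimers were incubated on the arrays for 1 h and detected with antibodies against each partner (one per run).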

[2] = system: PPARg:RXRa IVT, anti-PPARg (NR concentration 270 nM, RXRa partner concentration 90 nM)
How it was run: as §1

[3] = system: PPARg DBDmut:RXRa IVT, anti-PPARg (DBD mutation: PPARg1 K132A/R137A, NR concentration 270 nM, RXRa partner concentration 90 nM)
How it was run: as §1

[4] = system: PPARg DBDmut IVT, anti-PPARg (DBD mutation: PPARg1 K132A/R137A, NR concentration 270 nM)
How it was run: as §1

[5] = system: PPARg homodimer (NR concentration 180 nM)
How it was run: as §1

[6] = system: PXR:RXRa (NR concentration 270 nM, RXRa partner concentration 90 nM)
How it was run: as §1

[7] = system: PXR homodimer (NR concentration 270 nM)
How it was run: as §1

[8] = system: RARa:RXR (NR concentration 270 nM, RXRa partner concentration 90 nM)
How it was run: as §1

[9] = system: RARa homodimer (NR concentration 270 nM)
How it was run: as §1

[10] = system: RARb:RXRa (NR concentration 270 nM, RXRa partner concentration 90 nM)
How it was run: as §1

[11] = system: RARb homodimer (NR concentration 270 nM)
How it was run: as §1

[12] = system: RARg:RXRa (NR concentration 270 nM, RXRa partner concentration 90 nM)
How it was run: as §1

[13] = system: RARg homodimer (NR concentration 270 nM)
How it was run: as §1

[14] = system: RXRa DBDmut IVT, anti-RXR (DBD mutation: RXRa K156A/R161A, NR concentration 90 nM)
How it was run: as §1

[15] = system: RXRa homodimer (NR concentration 180 nM)
How it was run: as §1

[16] = system: THRa:RXRa (NR concentration 90 nM, RXRa partner concentration 90 nM)
How it was run: as §1

[17] = system: THRa homodimer (NR concentration 90 nM)
How it was run: as §1

[18] = system: VDR homodimer (NR concentration 270 nM)
How it was run: as §1

Sequence	PBM binding z-score [1]	PBM binding z-score [2]	PBM binding z-score [3]	PBM binding z-score [4]	PBM binding z-score [5]	PBM binding z-score [6]	PBM binding z-score [7]	PBM binding z-score [8]	PBM binding z-score [9]	PBM binding z-score [10]	PBM binding z-score [11]	PBM binding z-score [12]	PBM binding z-score [13]	PBM binding z-score [14]	PBM binding z-score [15]	PBM binding z-score [16]	PBM binding z-score [17]	PBM binding z-score [18]
TCATATAGGTAATGCAGGTGAAAGTCGGCATCTA	4.18	4.3	0.872	1.17	0.782	0.415	0.211	0.602	0.52	0.41	0.531	0.489	0.438	1.04	0.993	1.1	0.297	0.176
TCGAGTAGGTTACCGATGGGGCATTCAGCTTTCT	3.39	2.48	-0.681	-0.945	-0.276	-0.00678	-0.759	0.377	-0.625	0.88	0.462	1.47	0.276	0.165	0.626	0.0793	-0.771	-0.757
CATACTAGGTCAAGGTCAAAGTCGGTTTGTGCCA	7.56	7.98	3.58	0.96	5.3	5.33	2.51	5.37	2.9	4.96	5.08	6.18	6.66	3.15	5.93	4.24	3.85	4.88
ATCGAAAGGTCGGCGAGGTGAGTATACACCGTTT	-0.166	1.39	0.74	0.0118	0.989	2.25	-0.157	2.77	-0.0319	3.5	2.95	3.69	3.91	0.785	3.86	3.29	0.709	0.535
ATATGTTGGTTATCGGGTCATTCAGTTTGCGCAT	2.6	3.36	1.53	2.49	2.81	3.49	7.6	3.19	2.08	2.05	2.89	2.24	1.97	1.61	2.56	3.26	3.07	4
ATTTCTAGGTAAAGTTCAGTGAAAGATCGATAGA	4.75	4.3	2.07	2.14	2.58	2.41	2.25	1.36	2.45	2.95	2.55	2.02	2.7	1.59	1.44	1.48	0.574	2.39
TTACCAAGGTGAGCAGAGGTCGTTGATCCAACTC	0.947	2.49	-0.426	-0.173	0.497	4.23	-0.112	2.23	-0.99	1.99	2.31	1.68	1.26	-0.0246	2.03	3.54	0.587	1.28
CCGTACGGGTCACGAGGTTATAGCACGACGAGCG	2.29	3.93	0.613	-0.38	2.82	4.73	-0.215	6.42	1.17	4.48	4.11	6.39	5.81	1.55	7.62	3.75	0.803	1.75
CCTACTGGGCCATAAGGTCATTGATATCAACGTT	4.4	5.28	0.506	0.0496	2.03	3.98	1.97	4.25	1.27	3.43	3.91	3.77	3.15	1.01	3.28	4.14	4.56	2.93
CCTTACGGGACACTCCAGGTTATAGCATCGGAGT	0.616	0.708	-0.0587	-0.578	0.252	0.0254	0.23	0.561	-0.181	0.356	0.585	0.478	0.691	0.129	0.276	1.84	0.457	0.239
AGTCAAAGTTCATCTAGGTAACTTAAGATATGCT	1.01	3.43	1.87	1.38	4.01	5.28	7.67	3.91	1.85	4.6	3.54	5.3	5.5	4.71	4.34	3.05	0.221	5.32
GCTATTAGTTGTAAGGGCAACCGAATGATTCTCG	0.378	0.518	0.0721	0.01	0.811	0.273	0.159	0.496	0.359	1.41	1.47	0.411	0.637	0.96	0.441	1.73	1.18	0.507
TCATATAGGTAATACAGGTGAAAGGCGGCATCTA	4.33	3.42	1.73	1.03	1.29	1.04	0.592	1.33	1.69	0.697	0.722	0.622	0.526	1.84	1.32	0.852	0.543	0.774
GCCACTGGGGCATCAGCAGGTTACCATAACTTAA	4.53	4.92	-0.157	-0.59	0.0359	-0.0612	-0.589	0.475	-0.576	0.955	0.865	0.714	0.439	-0.45	0.212	0.803	-0.0926	-0.602
ATCTCTAGGTAACCAAGGTCAGTGAATGCCGAAC	4.04	3.81	1.28	1.3	1.93	2.47	1.21	2.26	2.02	2.7	3.5	2.62	2.69	0.51	2.14	3.31	2.53	1.52
